The results in this text go back to the supplement of paper PMC7695840.

The assay concerns Staphylococcus aureus MW2 delta-mecA (mecA-). As to the kind of experiment: normalized GFP fluorescence (growth of mecA- strain) (fraction of control range); higher = more growth of mecA- strain. The conditions noted are these: compound concentration: 150 uM; cefoxitin: subinhibitory; fluorescent label: GFP. The procedure, abridged: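 Pre-induced S. aureus MW2 mecA+ (DsRed) and ΔmecA (GFP) cells were mixed 1:1 in LB with a daily-set subinhibitory cefoxitin dose. They were dispensed at 5 µL/well onto 150 μM compound (1.5% DMSO) in 1536-well plates, single replicate. Growth was 20 h at 37 °C, 90% humidity, unshaken, and DsRed (540/590) and GFP (485/520) were then read. Each channel was scaled per plate between the medians of the single-strain controls. Plates with high No Treatment ratios and rows with DsRed/GFP >10 were excluded.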
As to `CC(=O)N[C@@H](CS)C(=O)O`, the “normalized GFP fluorescence” value came out at 0.328.

In the case of `Nc1nc2[nH]cc(CCc3ccc(C(=O)N[C@@H](CCC(=O)O)C(=O)O)cc3)c2c(=O)[nH]1`, the “normalized GFP fluorescence” value was 0.937.

For the compound `CC(C)(O/N=C(\C(=O)N[C@@H]1C(=O)N2C(C(=O)[O-])=C(C[n+]3ccccc3)CS[C@H]12)c1csc(N)n1)C(=O)O`, the “normalized GFP fluorescence” value came to 0.00772.

`CNC1(C)C2CCC(C2)C1(C)C` (centres undefined): the “normalized GFP fluorescence” value worked out at 0.71.

On to `CCN(CC)CCNC(=O)c1ccc(N)cc1`, for which the “normalized GFP fluorescence” value turned out to be 0.328.

On to `Cc1oncc1C(=O)Nc1ccc(C(F)(F)F)cc1`, for which the “normalized GFP fluorescence” value was 0.0504.

Regarding `CC(C)C(=O)Nc1ccc([N+](=O)[O-])c(C(F)(F)F)c1`, the “normalized GFP fluorescence” value came out at 0.121.

On to `CC(C(=O)O)c1cccc(C(=O)c2ccccc2)c1` (centres undefined), for which the “normalized GFP fluorescence” value worked out at 0.247.

For `CCCCC1C(=O)N(c2ccccc2)N(c2ccc(O)cc2)C1=O` (centres undefined), the “normalized GFP fluorescence” value is -0.0111.

For `CC1(C)S[C@@H]2[C@H](NC(=O)[C@H](C(=O)O)c3ccsc3)C(=O)N2[C@H]1C(=O)O`, the “normalized GFP fluorescence” value is 0.468.

As for `CCCCCCCCCC(=O)N[C@@H](Cc1c[nH]c2ccccc12)C(=O)N[C@H](CC(N)=O)C(=O)N[C@@H](CC(=O)O)C(=O)N[C@@H]1C(=O)NCC(=O)N[C@@H](CCCN)C(=O)N[C@@H](CC(=O)O)C(=O)N[C@H](C)C(=O)N[C@@H](CC(=O)O)C(=O)NCC(=O)N[C@H](CO)C(=O)N[C@@H]([C@H](C)CC(=O)O)C(=O)N[C@@H](CC(=O)c2ccccc2N)C(=O)O[C@@H]1C` [Daptomycin], the “normalized GFP fluorescence” value was 0.013.

In the case of `OC[C@H]1O[C@H]([S-])[C@H](O)[C@@H](O)[C@@H]1O.[Au+]`, the “normalized GFP fluorescence” value came to 0.232.

As to `CN(C)CCCOc1nn(Cc2ccccc2)c2ccccc12`, the “normalized GFP fluorescence” value was found to be 0.19.

Take `C[C@H](CS)C(=O)N1CCC[C@H]1C(=O)O`: the “normalized GFP fluorescence” value worked out at 0.232.

`O=P(O)(O)C(O)(Cc1cccnc1)P(=O)(O)O` [Risedronic acid (Actonel)]: the “normalized GFP fluorescence” value came to 0.68.

With `CCN(CC)CCNC(=O)c1cc(S(C)(=O)=O)ccc1OC`, the “normalized GFP fluorescence” value came to 0.437.

Regarding `CCCc1nn(C)c2c(=O)[nH]c(-c3cc(S(=O)(=O)N4CCN(C)CC4)ccc3OCC)nc12`, the “normalized GFP fluorescence” value was found to be 0.331.

As for `CNC(C)C1CCC(N)C(OC2C(N)CC(N)C(OC3OCC(C)(O)C(NC)C3O)C2O)O1` (centres undefined), the “normalized GFP fluorescence” value came to 0.397.

As to `C[C@@H]1C[C@H]2[C@@H]3C[C@H](F)C4=CC(=O)C=C[C@]4(C)[C@@]3(F)[C@@H](O)C[C@]2(C)[C@@]1(O)C(=O)CO`, the “normalized GFP fluorescence” value worked out at 0.766.

With `Nc1ccc(S(=O)(=O)Nc2nccs2)cc1`, the “normalized GFP fluorescence” value was found to be 0.273.

`CN(C)CC[C@@H](c1ccc(Cl)cc1)c1ccccn1`: the “normalized GFP fluorescence” value turned out to be 0.307.

In the case of `Fc1ccc([C@@H]2CCNC[C@H]2COc2ccc3c(c2)OCO3)cc1`, the “normalized GFP fluorescence” value was -0.0171.

Regarding `O[C@H]1[C@H](O)[C@@H](O)[C@H](O)[C@@H](O)[C@H]1O`, the “normalized GFP fluorescence” value is 0.236.

Consider `N=C(N)NC(=O)c1nc(Cl)c(N)nc1N`, for which the “normalized GFP fluorescence” value worked out at 0.602.
